This is an account of results in PubChem BioAssay (NCI).

Values joined by “and” are separate entries in the source; they are usually repeats but may differ in a detail not shown here. Identical values can stand only once. About 83,000 compounds went through this panel and 20% of them were active in at least one assay; those are over-represented in the sample as a whole.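 How to read the values: 0–100, growth inhibition (40 = 60% inhibited); 0, no net growth; -100 to 0, cell death (-40 = 40% of starting cells died; -100 = all dead).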 Values without a mark were called inactive. Active and inactive are the calls of the source. Rule for the calls: active = growth percent below 10; inactive = the rest.

The test system of the first assay is NCI-H23 lung. Description: NCI-60 one-dose screen, 48 h (100 = growth as untreated, 0 = no growth, -100 = all killed). The note with it: 10 µM.
Turning to `O=C(CNS(=O)(=O)Cc1ccccc1)NNc1ccccc1`, the growth is 92.3%.
On to `COc1ccc2c(c1)[nH]c1c(/C=C/c3ccccc3)nccc12`, for which the growth is 60.8%.
As to `COc1ccc(C(C#N)=C2C=CC(=NO)C=C2)cc1`, the growth is 94.9%.
Still for that read-out and setting: the same measure for `CCOC(=O)[C@]1(Br)CC[C@@]1(Br)C(=O)OCC`: 109%; for `Cc1cc(C)c(N2C(=O)CC(Sc3ccccc3N)C2=O)c(C)c1` (stereo unspecified): 82.6%; for `O=C1C=CC(=O)N1c1ccc(N2C(=O)C=CC2=O)cc1`: 91.3%.
Same read-out and setting: in the case of `O=C1C(Cl)=C(Cl)C(Cl)(Cl)C(Cl)C1(Cl)Cl` (stereo unspecified) it was 106%; in that of `O=C(O)c1ccccc1.[Ag]`, 99.3%.
Still for that read-out and setting: in the case of `ClCCn1c(CCl)nc2ccc(Cl)cc21` it was -17.1% (active); in that of `COc1cc(N)ccc1Nc1c2ccccc2nc2ccccc12`, 91.8%.
For `O=C1c2ccccc2CCC1(Br)Br`, the growth is 28.9%.
On the same count and under the same terms, in the case of `CN(C)CCNc1cccc2sc3ccc(O)cc3c(=O)c12` it was 54.6%.
Same read-out and setting: in the case of `CN(C)c1ccc(/C=C/c2ccnc3ccccc23)cc1N` it was 48.8%; in that of `Cn1c2nc3ccccc3c-2nc2ccccc21`, 94.1% and 91.3%.
Same read-out and setting: the same measure for `S=C1SCN(CCc2ccccc2)CN1CCc1ccccc1`: 96.5%; for `CN(CC(=O)O)c1ccc(/C=C/c2ccnc3ccccc23)cc1`: 99%; for `O=S(=O)(c1cc(Cl)ccc1O)c1cc(Cl)ccc1O`: 84.6%.
Turning to `O=[N+]([O-])c1cc(S(=O)(=O)Nc2ccccc2)ccc1Cl`, the growth is 97%.
Still for that read-out and setting: the same measure for `Cc1cc(Cl)ccc1NC(=O)/C(Cl)=C1/Sc2ccccc2NC1=O`: 88.4%; for `O=Nc1ccc(Nc2ccccc2)cc1`: 89%.
For the compound `Cn1ncc2cc3c(Nc4ccc(Cl)cc4)cccc3nc21`, the growth was 85.6%.

Another assay has as its system NCI-H226 lung. Described as above. The settings on record: 10 µM.
In the case of `O=C(CNS(=O)(=O)Cc1ccccc1)NNc1ccccc1`, the growth was 72.9%.
Still for that read-out and setting: in the case of `COc1ccc2c(c1)[nH]c1c(/C=C/c3ccccc3)nccc12` it was 73%; in that of `COc1ccc(C(C#N)=C2C=CC(=NO)C=C2)cc1`, -14.3% (active); in that of `CCOC(=O)[C@]1(Br)CC[C@@]1(Br)C(=O)OCC`, 91.8%.
Still for that read-out and setting: in the case of `O=C1C=CC(=O)N1c1ccc(N2C(=O)C=CC2=O)cc1` it was 84.8%; in that of `O=C1C(Cl)=C(Cl)C(Cl)(Cl)C(Cl)C1(Cl)Cl` (stereo unspecified), 105%.
Same read-out and setting: the same measure for `O=C(O)c1ccccc1.[Ag]`: 104%; for `COc1cc(N)ccc1Nc1c2ccccc2nc2ccccc12`: 73.3%.
In the case of `O=C1c2ccccc2CCC1(Br)Br`, the growth was 27.1%.
Take `CN(C)CCNc1cccc2sc3ccc(O)cc3c(=O)c12`: the growth is 74%.
The same measure, in the same setting: in the case of `CN(C)c1ccc(/C=C/c2ccnc3ccccc23)cc1N` it was 53%; in that of `Cn1c2nc3ccccc3c-2nc2ccccc21`, 104%.
`S=C1SCN(CCc2ccccc2)CN1CCc1ccccc1`: the growth is 99.4%.
Same read-out and setting: the same measure for `CN(CC(=O)O)c1ccc(/C=C/c2ccnc3ccccc23)cc1`: 60.8%.
Consider `O=S(=O)(c1cc(Cl)ccc1O)c1cc(Cl)ccc1O`, for which the growth was 78.1%.
On the same count and under the same terms, the same measure for `O=[N+]([O-])c1cc(S(=O)(=O)Nc2ccccc2)ccc1Cl`: 99%; for `Cc1cc(Cl)ccc1NC(=O)/C(Cl)=C1/Sc2ccccc2NC1=O`: 90.3%.
For the compound `O=Nc1ccc(Nc2ccccc2)cc1`, the growth was 92.8%.
On the same count and under the same terms, in the case of `Cn1ncc2cc3c(Nc4ccc(Cl)cc4)cccc3nc21` it was 94.4%.

A further assay relates to NCI-H322M lung. Described as above. The note with it: 10 µM.
Consider `O=C(CNS(=O)(=O)Cc1ccccc1)NNc1ccccc1`, for which the growth was 75%.
In the case of `COc1ccc2c(c1)[nH]c1c(/C=C/c3ccccc3)nccc12`, the growth is 70.5%.
For the compound `COc1ccc(C(C#N)=C2C=CC(=NO)C=C2)cc1`, the growth was 94.3%.
The same measure, in the same setting: the same measure for `CCOC(=O)[C@]1(Br)CC[C@@]1(Br)C(=O)OCC`: 92.8%.
As for `Cc1cc(C)c(N2C(=O)CC(Sc3ccccc3N)C2=O)c(C)c1` (stereo unspecified), the growth was 112%.
The same measure, in the same setting: the same measure for `O=C1C=CC(=O)N1c1ccc(N2C(=O)C=CC2=O)cc1`: 92.4%; for `O=C1C(Cl)=C(Cl)C(Cl)(Cl)C(Cl)C1(Cl)Cl` (stereo unspecified): 103%; for `O=C(O)c1ccccc1.[Ag]`: 109%.
On the same count and under the same terms, in the case of `ClCCn1c(CCl)nc2ccc(Cl)cc21` it was 99.5%.
As for `COc1cc(N)ccc1Nc1c2ccccc2nc2ccccc12`, the growth is 83.6%.
Same read-out and setting: in the case of `O=C1c2ccccc2CCC1(Br)Br` it was 100%; in that of `CN(C)CCNc1cccc2sc3ccc(O)cc3c(=O)c12`, 59.1%.
The same measure, in the same setting: the same measure for `CN(C)c1ccc(/C=C/c2ccnc3ccccc23)cc1N`: 85.1%.
With `Cn1c2nc3ccccc3c-2nc2ccccc21`, the growth was 99.7% and 88.7%.
For the compound `S=C1SCN(CCc2ccccc2)CN1CCc1ccccc1`, the growth is 86.5%.
Still for that read-out and setting: in the case of `CN(CC(=O)O)c1ccc(/C=C/c2ccnc3ccccc23)cc1` it was 98.7%; in that of `O=S(=O)(c1cc(Cl)ccc1O)c1cc(Cl)ccc1O`, 106%.
On the same count and under the same terms, in the case of `O=[N+]([O-])c1cc(S(=O)(=O)Nc2ccccc2)ccc1Cl` it was 90.9%.
The same measure, in the same setting: the same measure for `Cc1cc(Cl)ccc1NC(=O)/C(Cl)=C1/Sc2ccccc2NC1=O`: 102%; for `O=Nc1ccc(Nc2ccccc2)cc1`: 98.5%.
Regarding `Cn1ncc2cc3c(Nc4ccc(Cl)cc4)cccc3nc21`, the growth is 104%.
